Sampled rows, rich in hits. Any-hit rate of the full collection: about 1.2%.
ERK EGF inh: qHTS Assay for Inhibitors of the ERK Signaling Pathway using a Homogeneous Screening Assay; Stimulation with EGF; HEK293-V1b, EGF-stimulated phospho-ERK AlphaScreen; Potency, µM (doses to about 11.5 µM), most hits filed as inhibitors; hit rate 0.41% among 130,000; AID 1454, 2008; further: nearly all actives have a fitted effect of over 55% in size
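After overnight plating in 1% FBS, HEK293-V1b cells received test compound for half an hour, then a 5 min pulse of EGF (25 nM); ERK phosphorylation in lysates was read by bead-based AlphaScreen.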
GLA spleen mod: qHTS Assay for Inhibitors and Activators of Human alpha-Galactosidase From Spleen Homogenate; AID 2107, 2009; hit rate 0.008% among 240,000; human spleen homogenate, 4MU-alpha-Gal fluorescence, 40 min; Potency, µM (highest dose often 80 µM), hits mostly inhibitors; Alpha-galactosidase A (Homo sapiens), P06280
Target sequence (P06280 32-429 limits assumed): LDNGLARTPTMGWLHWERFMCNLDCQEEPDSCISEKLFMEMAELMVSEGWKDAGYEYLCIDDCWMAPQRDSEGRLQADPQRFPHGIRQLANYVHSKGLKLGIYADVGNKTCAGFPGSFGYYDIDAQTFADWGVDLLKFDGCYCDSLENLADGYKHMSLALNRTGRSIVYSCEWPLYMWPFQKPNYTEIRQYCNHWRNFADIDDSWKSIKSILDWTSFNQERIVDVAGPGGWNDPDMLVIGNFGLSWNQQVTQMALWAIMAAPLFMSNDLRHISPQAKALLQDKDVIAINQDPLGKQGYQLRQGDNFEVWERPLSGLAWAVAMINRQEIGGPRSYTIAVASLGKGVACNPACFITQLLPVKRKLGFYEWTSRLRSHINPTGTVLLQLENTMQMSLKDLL
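Spleen homogenate 1 ug + cpd (titration) + 4-MU-alpha-D-galactopyranoside 1 mM; 37C 40 min; 50 mM citrate/phosphate pH 5.0, 0.01% Tween-20; stop pH 10; fluorescence 365/440; AC50 via Hill.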
HTT aggregate: qHTS Multiplex Assay to Identify Dual Action Probes in a Cell Model of Huntington: Aggregate Formation (GFP) | PC12 HttQ103-GFP aggregates, Acumen cytometry, 40 h | Potency, µM (titrated, usually from 46.1 µM), hits mostly inhibitors | hit rate 1.1% among 220,000; further: nearly all actives have a fitted effect of over 60% in size
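PC12/HTTQ103-GFP, ecdysone-inducible; teb 100 nM; cpd qHTS titration; GFP aggregates read on laser cytometer, Ex 488/Em 500-530 nm.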
HTT cytoprotect: qHTS Multiplex Assay to Identify Dual Action Probes in a Cell Model of Huntington: Cytoprotection (ATP); hit rate 0.14% among 230,000; Potency, µM (titrated, usually from 56.4 µM), usual class: activators; PC12 HTT-Q103 induced, cytoprotection, ATP luminescence, 40 h; further: nearly all actives have a fitted effect of over 45% in size
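ATP quantification (ATPlite) reports survival of PC12 cells in which tebufenozide, 100 nM final, switches on Htt exon 1 with 103 glutamines linked to GFP; compounds are titrated.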
GLA inh pH 4.5: qHTS Assay for Inhibitors of Human alpha-Galactosidase at pH 4.5. Alpha-galactosidase A (Homo sapiens), P06280. purified enzyme, 4-MU-alpha-Gal fluorescence, pH 4.5. activity change, negative = inhibition, % at 105 µM. 230,000 tested, under 10 active
Hits are given with their value; i = inactive; ? = inconclusive; nt = no result shown; [ ] = dose if it differs, or a comment. The call rests on the fitted dose curve; in most records, active means well fitted curve in the direction sought with a large enough effect; inconclusive means small, poorly fitted or top-dose-only effect, or another doubt; inactive means no such curve, though single readings can be large; an effect the other way counts as inactive or inconclusive.

SMILES | ERK EGF inh | GLA spleen mod | HTT aggregate | HTT cytoprotect | GLA inh pH 4.5
Cc1cc(C(=O)CSc2nnnn2-c2ccccc2)c(C)n1-c1ccc2c(c1)OCO2 | ? | i | i | nt | i
CCOC(=O)c1sc(NC(=O)CSc2n[nH]c(-c3ccc(Cl)cc3Cl)n2)c(C#N)c1C | nt | i | 12.6µM | i | i
COc1ccc(COC(=O)N/N=C2/C[C@@H](O)[C@@H](O)[C@@H]3[C@@H]4C(=O)N(C(C)(C)C)C(=O)[C@H]4CC[C@H]23)cc1 | nt | i[17.5 µM] | nt | i[10 µM] | nt
C/C=C(/C)C(=O)OC1C(OC(C)=O)[C@@]2(CO)C(O)C[C@@]3(C)C(=CCC4[C@@]5(C)CCC(OC6OC(C(=O)O)[C@@H](O[C@@H]7OC(CO)C(O)C(O)C7O)C(O)[C@H]6O[C@@H]6OC(CO)C(O)C(O)C6O)[C@](C)(CO)C5CC[C@@]43C)C2CC1(C)C (some centres undefined) | i | ? | nt | i | i
O=C(Nc1ccncc1)Nc1ccc(F)cc1F | nt | i | 35µM | i[1.9 µM] | i
C/C(=C\COc1cc(=O)[nH]c2ccccc12)CC[C@@H](O)C(C)(C)O | nt | nt | nt | i | nt
CC(c1ccccc1)N1C(=O)/C(=C/c2ccncc2)SC1=S (centres undefined) | 22µM | i | i[9.22 µM] | i[10 µM] | i
Cc1c(O)c(CN2CCCCC2)cc2c3c(c(=O)oc12)CCC3 | nt | ? | i | i | ?
COc1ccc(CNc2ncnc3cc(Cl)ccc23)cc1 | i | i | 14µM | i | i
Cn1nc(C(F)(F)F)c(/C=N/OC(=O)c2ccccc2)c1SCc1ccc(Cl)cc1 | nt | i | ? | i | i
Cc1ccc(NC(=O)CSc2nnc(-c3ccccn3)n2C)cc1 | nt | i | 2.8µM | i | i
CCCc1c(C)nc2ccccc2c1SCCC#N | i | i | 3.16µM | i[10 µM] | i
COc1cccc(/C=N/Nc2cc(Cl)nc(C)n2)c1O | i | i | i[9.22 µM] | i[10 µM] | i
CCCCCCOC(=O)c1cccnc1 | nt | nt | i | i | nt
CC(C)(C)OC(=O)NS(=O)(=O)NCc1ccco1 | nt | i | nt | nt | nt
Nc1nc(NC(=O)c2ccccc2)nn1-c1ccccc1 | i | i | i | nt | i
N#CCCn1c(=O)c(-c2ccc(F)cc2)nc2cnc(Oc3cccc(Cl)c3)nc21 | i | i | nt | 3.2µM | nt
COCCn1c(=O)c(-c2cc(F)cc(F)c2)nc2cnc(OCc3ccccc3)nc21 | i | i | nt | i | nt
O=S(=O)(O)CC(S)CS (centres undefined) | nt | nt | i | i | nt
COC(=O)c1ccc(N/C(C)=C/C(=O)c2ccc(C)o2)cc1 | nt | i | 4µM | i | i
CCc1c(C)nc2ccc(Br)cc2c1SCCC#N | i | i | 7.94µM | i[10 µM] | i
CN(C)CCCN(C(=O)c1ccc2c(c1)CCCC2)c1nc2ccc(Cl)cc2s1 | 20µM | i | i | i[10 µM] | i
CN(C(=O)c1ccc(OCC=C(c2ccccc2)c2ccccc2)cc1)c1ccccc1I | nt | i | nt | nt | nt
O=C(Nc1ccc(S(=O)(=O)N2CCCCC2)cc1)c1ccncc1 | nt | i | i | i[10 µM] | i
COc1ccc(-c2cc(C(F)F)n3ncc(C(=O)Nc4cc(C)on4)c3n2)cc1 | 28µM | i | ? | ? | i
SMILES | ERK EGF inh | GLA spleen mod | HTT aggregate | HTT cytoprotect | GLA inh pH 4.5
CCCn1c(SCC(=O)c2cc(C)n(-c3ccc4c(c3)OCO4)c2C)n[nH]c1=O | i | i | i | 3.5µM | i
CC(Oc1ccc(Cl)cc1Cl)c1nc(-c2ccc(NC(=O)c3cccnc3)cc2)no1 (centres undefined) | nt | i | 7.9µM | i | i
COc1ccc(C2C=C(c3ccc(C)cc3)Nc3ncnn32)cc1 (centres undefined) | nt | ? | i | i | i
NCCCC[C@H](NC(=O)[C@H](CS)NC(=O)[C@@H](N)Cc1cnc[nH]1)C(=O)N[C@@H](Cc1ccccc1)C(=O)N[C@@H](Cc1c[nH]c2ccccc12)C(=O)N[C@@H](Cc1c[nH]c2ccccc12)C(=O)O | nt | i | nt | nt | nt
CCCCCSc1nnc(-c2ccccc2NC(C)=O)c(=O)[nH]1 | i | i | i | 2.82µM | i
O=c1[nH]c(=O)n([C@H]2C[C@H](O)[C@@H](CO)O2)cc1F | i | i | i | i[1.9 µM] | i
COc1cc(OC)c(OC)cc1/C=N/NC(=O)c1ccc(=O)n(C)c1 | i | i | i | i[10 µM] | i
O=C1C(Cl)=C(Nc2ccc(O)cc2)C(=O)c2ccccc21 | ? | i | ? | i[10 µM] | i
CC[C@H](C)[C@H](NC(=O)[C@H](CC(C)C)NC(=O)[C@H](CO)NC(=O)[C@H](CCC(=O)O)NC(=O)[C@H](CC(C)C)NC(=O)[C@H](Cc1ccc(O)cc1)NC(=O)[C@H](CCCCN)NC(=O)[C@H](CCCCN)NC(=O)[C@H](C)NC(=O)[C@H](CO)NC(=O)[C@H](CC(C)C)NC(=O)[C@H](CCC(N)=O)NC(=O)CNC(=O)[C@H](CC(C)C)NC(=O)[C@H](CC(C)C)NC(=O)[C@H](CCCNC(=N)N)NC(=O)[C@H](CO)NC(=O)[C@H](Cc1ccccc1)NC(=O)[C@H](CC(=O)O)NC(=O)[C@H](CO)NC(=O)[C@@H](NC(=O)[C@H](Cc1ccccc1)NC(=O)[C@@H](NC(=O)CNC(=O)[C@H](CC(=O)O)NC(=O)[C@H](C)NC(=O)[C@@H](N)Cc1cnc[nH]1)C(C)C)[C@@H](C)O)C(N)=O | nt | i | nt | nt | nt
NC(=O)C1CCN(CCC(=O)Nc2ccc(Br)cc2)CC1 | ? | i | nt | 0.11µM | i
C=CC[n+]1c(-c2ccccc2)csc1NC(C)(C)C | i | i | i | i[10 µM] | i
CCc1ccc(CNC(=O)c2cc3c(C)nc4ccccc4c3o2)cc1 | nt | i | 10µM | i[10 µM] | i
Cc1ccc(C2=NOC(=O)/C2=C\C=C\c2ccccc2)cc1 | 32µM | i | i | i[10 µM] | i
Cc1nnc(SCC2=C(C(=O)O)N3C(=O)[C@@H](NC(=O)Cn4cnnn4)[C@@H]3SC2)s1 | i | i | nt | ? | i
CN1/C(=C/c2cc[n+](C)c3ccccc23)C=Cc2ccccc21 | 10µM | i | 2.5µM | i | i
C(=N\Nc1nc(-c2cccnc2)nc2ccccc12)/c1ccccc1 | i | i | i[9.22 µM] | i[10 µM] | i
Cc1cn(C2OC(COC(=O)c3ccccc3)C(OC(=O)c3ccccc3)C2OC(=O)c2ccccc2)c(=O)[nH]c1=O (centres undefined) | i | i | i | i[10 µM] | i
Cn1cccc1/C=N/N1CCN(Cc2cccc3ccccc23)CC1 | 18µM | i | i[9.22 µM] | i[10 µM] | i
COc1ccc(C(=O)C2CCCN(Cc3c(C)[nH]c4ccccc34)C2)c(OC)c1 (centres undefined) | i | i | 35.5µM | i[10 µM] | i
COC(=O)C1=C(C(=O)OC)[C@@H]2N(C)c3ccc(OC)cc3[C@@]23C[C@@H](C(=O)OC)N(C(C)=O)C3=N1 | nt | i[17.5 µM] | nt | nt | i
Cc1cc(NC(=O)CCN2CCC(C(N)=O)CC2)ccc1Br | nt | i | i | i | i
CCOC(=O)c1nc(-c2ccc(OC)c(OC)c2)no1 | i | i | 0.63µM | i[10 µM] | i
O=P1(O)OP(=O)(O)OP(=O)(O)O1.[Al] | nt | i | nt | nt | nt
CCCCc1ncc(/C=C(\Cc2cccs2)C(=O)O)n1Cc1ccc(C(=O)O)cc1 | nt | nt | i | i | nt
Cc1cc(N=Nc2ccc(Cl)cc2)cc(CN2CCOCC2)c1O | 16µM | i | i[9.22 µM] | i[10 µM] | i
CCCCC(C)n1[nH]c(=O)c2c(C)cc(C)nc21 (centres undefined) | i | i | i[9.22 µM] | i[10 µM] | i
CCCCOc1ccccc1NC(=O)c1ccco1 | nt | i | i | i | i
COc1ccccc1-c1ccc(SCc2cccc(C)c2)nn1 | i | i | 22µM | ? | i
Cn1c2c(c(=O)n(C)c1=O)C(NS(=O)(=O)c1ccccc1)(C(F)(F)F)C(=O)N2 (centres undefined) | nt | i | i | 3.5µM | i
